# According to PubChem BioAssay (NCATS):
# “And” between values parts separate entries of the source, which are not always exact repeats. Equal values may be shown once. Results filed as inconclusive are left out. More than one record can exist for a structure, and the calls need not agree. The source made the active and inactive calls. Calls come from the whole dose curve; as a rule, active = well fitted curve in the direction sought with a large enough effect; inconclusive = small, poorly fitted or top-dose-only effect, or another doubt; inactive = no such curve, though single readings can be large; an effect the other way counts as inactive or inconclusive.
# Assays:
# [1] = Viability qHTS for spleen associated tyrosine kinase inhibitor (SYKi) drug resistant MV4-11 cells (AID 1963824); settings: SYKi-resistant MV4-11 viability, CellTiter-Glo, 72 h; series mostly up to 45 µM; note: nearly all actives have a fitted effect of over 35% in size
# Procedure, shortened: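 SYK inhibitor-resistant MV4-11 AML cells, 500 per well, added to predispensed compounds and incubated 72 hr at 37 C, 5% CO2. Viability measured by CellTiter-Glo luminescence after 10 min at room temperature.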
# [2] = Quantitative highthroughput screen to assess conditional lethalithy of NOMO1 cells grown in RPMI1640 with untreated serum (RPMI+s) (AID 1963876); settings: NOMO1 AML cells in RPMI+serum, CellTiter-Glo viability, 48 h; series mostly up to 45.8 µM; note: nearly all actives have a fitted effect of over 35% in size;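 for Viability: 100% = DMSO wells and 0% = empty wells without cells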
# Procedure, shortened: (§1)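 Each medium arm—HPLM with 10% dialyzed FBS, or RPMI1640 with 5 mM glucose and 10% untreated or dialyzed FBS—was screened against an 11-point, 3-fold compound titration for 48 h at 37 °C, with CellTiter-Glo luminescence as endpoint.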
# [3] = Quantitative highthroughput screen to assess conditional lethalithy of NOMO1 cells grown in Human Plasma-Like Medium with dialyzed fetal bovine serum (HPLM+ds) (AID 1963878); settings: NOMO1 AML cells in HPLM+ds, CellTiter-Glo viability, 48 h; series mostly up to 45.8 µM; note: nearly all actives have a fitted effect of over 35% in size;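 for Viability: 100% = DMSO wells and 0% = empty wells on each plate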
# Procedure, shortened: as §1
# [4] = Quantitative highthroughput screen to assess conditional lethalithy of P12 Ichikawa cells grown in Human Plasma-Like Medium with dialyzed fetal bovine serum (HPLM+ds) (AID 1963879); settings: ATP luminescence, 48 h; Potency: viability; series mostly up to 45.8 µM; note: nearly all actives have a fitted effect of over 35% in size
# Procedure, shortened: as §1
# [5] = Quantitative highthroughput screen to assess conditional lethalithy of P12 Ichikawa cells grown in RPMI1640 with dialyzed fetal bovine serum (RPMI+ds) (AID 1963880); settings: ATP luminescence, 48 h; Potency: P12-Ichikawa viability; series mostly up to 45.8 µM; note: nearly all actives have a fitted effect of over 35% in size;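 for Viability: 100% = DMSO wells and 0% = empty wells on each plate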
# Procedure, shortened: as §1
# [6] = Quantitative highthroughput screen to assess conditional lethalithy of P12 Ichikawa cells grown in RPMI1640 with untreated serum (RPMI+s) (AID 1963881); settings: ATP luminescence, 48 h; Potency: viability; series mostly up to 45.8 µM; note: nearly all actives have a fitted effect of over 35% in size;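 for Viability: 100% = DMSO wells and 0% = empty wells without cells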
# Procedure, shortened: as §1
# [7] = Quantitative highthroughput screen to assess conditional lethalithy of SEM cells grown in Human Plasma-Like Medium with dialyzed fetal bovine serum (HPLM+ds) (AID 1963882); settings: SEM B-ALL cells in HPLM+ds, CellTiter-Glo viability, 48 h; series mostly up to 45.8 µM; note: nearly all actives have a fitted effect of over 35% in size
# Procedure, shortened: as §1
# [8] = Quantitative highthroughput screen to assess conditional lethalithy of SEM cells grown in RPMI1640 with unreated serum (RPMI+s) (AID 1963883); settings: SEM B-ALL cells, CellTiter-Glo viability, 48 h; series mostly up to 45.8 µM; note: nearly all actives have a fitted effect of over 35% in size;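 for Viability: 100% = DMSO wells and 0% = empty wells without cells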
# Procedure, shortened: as §1
# [9] = Quantitative highthroughput screen to assess conditional lethalithy of SEM cells grown in RPMI1640 with dialyzed fetal bovine serum (RPMI+ds) (AID 1963884); settings: SEM B-ALL cells, RPMI+dialyzed FBS, CellTiter-Glo viability, 48 h; series mostly up to 45.8 µM; note: nearly all actives have a fitted effect of over 35% in size;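 for Viability: 100% = DMSO control wells and 0% = empty wells without cells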
# Procedure, shortened: as §1
# [10] = Cellular viability qHTS for adrenocortical cancer (ACC) cell line SW-13 (AID 1963989); settings: SW-13 ACC cells viability, CellTiter-Glo, 48 h; activity (max response): stronger effect = lower value; note: nearly all actives have a fitted effect of over 65% in size;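 for activity (max response): cells grown in serum-free medium with ITS supplement; % is set by controls: 0 for no effect and ±100 for the full control effect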
# Procedure, shortened: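 Compound titrations (up to 46 uM final, in DMSO) were applied to SW-13 cells for 48 h at 37C/5% CO2. Reading used CellTiter-Glo after 20 min at room temperature; fitted curves yielded IC50 and efficacy.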
# [11] = Cellular viability qHTS for adrenocortical cancer (ACC) cell line NCI-H295R (AID 1963990); settings: CellTiter-Glo ATP luminescence, 48 h; series mostly up to 46.1 µM; note: nearly all actives have a fitted effect of over 60% in size
# Procedure, shortened: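 Readout: CellTiter-Glo luminescence, 20 min RT. Exposure: 48 h, 37C/5% CO2. Cells: NCI-H295R, ITS-DMEM serum-free. Range: up to 46 uM. Analysis: 4PL fit, IC50 plus efficacy.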
# [12] = Quantitative highthroughput screen to assess conditional lethalithy of NOMO1 cells grown in RPMI1640 with dialyzed fetal bovine serum (RPMI+ds) (AID 1963877); settings: NOMO1 in RPMI+dialyzed FBS viability, ATP luminescence, 48 h; series mostly up to 45.8 µM; note: nearly all actives have a fitted effect of over 30% in size;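 for Viability: 100% = DMSO control wells and 0% = empty wells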
# Procedure, shortened: as §1
# Potency is the fitted concentration of half-maximal effect.
Compound,Potency [1],Potency [2],Potency [3],Potency [4],Potency [5],Potency [6],Potency [7],Potency [8],Potency [9],activity (max response) [10],Potency [11],Potency [12],Potency [10]
C[C@]12CC[C@@H]3c4ccc(O)cc4C[C@@H](CCCCCCCCCS(=O)CCCC(F)(F)C(F)(F)F)[C@H]3[C@H]1CC[C@H]2O (some centres not stated),4.68 µM (active),inactive,inactive,inactive,inactive,inactive,inactive,inactive,inactive,-14.8% (inactive),inactive,,
c1cc(N[C@@H]2CCNC2)nc(-c2cnc3ccc(-c4cn[nH]c4)cn23)c1,0.0066 µM (active),inactive,,,,,,,,,inactive,5.9 µM (active),3.98 µM (active)
N#CC[C@H](C1CCCC1)n1cc(-c2ncnc3[nH]ccc23)cn1,20.6 µM (active),14.8 µM (active),7.43 µM (active),,,,,,,-17.5% (inactive),,,
Nc1cccc2c1C(=O)N(C1CCC(=O)NC1=O)C2=O (configuration not stated),inactive,inactive,,,14.8 µM (active),16.6 µM (active),,,,11.8% (inactive),inactive,inactive,
C[C@@H]1COC(Nc2ccc3ncnc(Nc4ccc(OCc5nccs5)c(Cl)c4)c3c2)=N1,2.91 µM (active),inactive,,,18.7 µM (active),,,,,,28.2 µM (active),inactive,15.8 µM (active)
Nc1[nH]nc2nnc(-c3c(-c4ccccc4)nn4ccccc34)cc12,16.4 µM (active),1.48 µM (active),,8.33 µM (active),13.2 µM (active),7.43 µM (active),23.5 µM (active),23.5 µM (active),,-4.73% (inactive),,2.64 µM (active),
c1cc(-c2sc(-c3ccncc3)c(-c3ccncc3)c2-c2ccncc2)ccn1,18.6 µM (active),inactive,,,inactive,inactive,2.96 µM (active),2.35 µM (active),2.64 µM (active),2.5% (inactive),,inactive,
CCCCn1c(=O)n(Cc2ccccc2F)c(=O)c2[nH]c(Cc3ccc(NC(C)=O)cc3)nc21,18.6 µM (active),inactive,inactive,inactive,inactive,inactive,,inactive,inactive,-3.74% (inactive),inactive,,
O=C1NC(=O)C(c2ccccc2[N+](=O)[O-])=C1Nc1ccc(O)c(Cl)c1,16.6 µM (active),18.7 µM (active),,,14.8 µM (active),,16.6 µM (active),,,-17.3% (inactive),inactive,18.7 µM (active),
Cc1cccc(C)c1OCC(=O)N[C@@H](Cc1ccccc1)[C@@H](O)C[C@H](Cc1ccccc1)NC(=O)[C@H](C(C)C)N1CCCNC1=O,23.7 µM (active),inactive,,,,,,,,,16.4 µM (active),inactive,
CCNC(=O)c1noc(-c2cc(C(C)C)c(O)cc2O)c1-c1ccc(CN2CCOCC2)cc1,0.0073 µM (active),0.0833 µM (active),,,,,,0.0418 µM (active),,,,0.0833 µM (active),
CC(=O)Oc1ccccc1C(=O)Nc1ncc([N+](=O)[O-])s1,11.9 µM (active) and 20.9 µM (active),inactive,,,,inactive,,,inactive,7.32% (inactive) and 2.04% (inactive),,inactive,
COc1ccc(C2=N[C@H](c3ccc(Cl)cc3)[C@H](c3ccc(Cl)cc3)N2C(=O)N2CCNC(=O)C2)c(OC(C)C)c1,16.6 µM (active),23.5 µM (active),10.5 µM (active),10.5 µM (active),,,0.235 µM (active),0.418 µM (active),0.187 µM (active),,,,31.6 µM (active)
Cc1c(C)n(Cc2ccc(-c3ccccc3C(=O)O)cc2)c2ccc(C(=O)N[C@@H](C)c3ccc([N+](=O)[O-])cc3)cc12,20.9 µM (active),9.35 µM (active),,,10.5 µM (active),,inactive,inactive,,,,9.35 µM (active),
CN(C)CC(C)(C)CNc1nn2c(-c3ccccc3)nnc2cc1C1CCC1,0.0103 µM (active),20.9 µM (active),10.5 µM (active),,18.7 µM (active),16.6 µM (active),,,,-3.73% (inactive),,,
CCCS(=O)c1ccc2nc(NC(=O)OC)[nH]c2c1 (configuration not stated),23.7 µM (active) and 23.5 µM (active),20.9 µM (active),20.9 µM (active),,,,,,9.35 µM (active),,,,
O=C(O)c1ccc2cc(-c3ccc(O)c(C45CC6CC(CC(C6)C4)C5)c3)ccc2c1,0.417 µM (active),1.05 µM (active),,0.59 µM (active),0.418 µM (active),0.469 µM (active),0.372 µM (active),0.372 µM (active),0.235 µM (active),,0.708 µM (active),,
CCOc1cc(C(C)(C)C)ccc1C1=N[C@@](C)(c2ccc(Cl)cc2)[C@@](C)(c2ccc(Cl)cc2)N1C(=O)N1CCN(CC(=O)N2CCOCC2)CC1,11.5 µM (active),inactive,,inactive,inactive,inactive,inactive,6.6 µM (active),5.88 µM (active),,14.1 µM (active),inactive,
CC1(C)Cc2c(-c3ccccc3)c(-c3ccc(Cl)cc3)c(CC(=O)O)n2C1,9.2 µM (active),inactive,,inactive,,inactive,inactive,inactive,inactive,,,inactive,

Compound,Potency [1],Potency [2],Potency [3],Potency [4],Potency [5],Potency [6],Potency [7],Potency [8],Potency [9],activity (max response) [10],Potency [11],Potency [12],Potency [10]
Cc1ccc(C)c(OCCCC(C)(C)C(=O)O)c1,inactive and 14.8 µM (active),inactive,inactive,inactive,inactive,,inactive,inactive,inactive,2.23% (inactive) and -5.29% (inactive),inactive,,
CC1(C)CCC(c2ccc(Cl)cc2)=C(CN2CCN(c3ccc(C(=O)NS(=O)(=O)c4ccc(N[C@H](CCN5CCOCC5)CSc5ccccc5)c(S(=O)(=O)C(F)(F)F)c4)cc3)CC2)C1,32.6 nM (active) and 118 nM (active),0.662 µM (active),,0.118 µM (active),,,0.0833 µM (active),0.0526 µM (active),0.0526 µM (active),11.1% (inactive),inactive,0.264 µM (active),
COc1ccc(CC2SC(=O)NC2=O)cc1C(=O)NCc1ccc(C(F)(F)F)cc1 (configuration not stated),18.6 µM (active),inactive,inactive,inactive,inactive,inactive,,,,-17.2% (inactive),,,
Cc1ccnc2c1NC(=O)c1cccnc1N2C1CC1,inactive,,,inactive,,inactive,inactive,inactive,inactive,-0.191% (inactive),inactive,2.09 µM (active),
CC(=O)OC1C(C)OC(Oc2c(-c3ccc(O)cc3)oc3cc(O)cc(O)c3c2=O)C(O)C1OC(C)=O (configuration not stated),20.9 µM (active),,inactive,inactive,inactive,inactive,inactive,,inactive,,inactive,inactive,
O=C(Nc1cccc(Br)c1)c1cccc(S(=O)(=O)N2CCCCCC2)c1,5.25 µM (active),,inactive,inactive,,,,,,,,inactive,
CCCNCC(O)COc1ccccc1C(=O)CCc1ccccc1 (configuration not stated),15 µM (active) and 16.6 µM (active),,inactive,inactive,inactive,inactive,inactive,,inactive,,,inactive,
Nc1nc(=O)n([C@H]2C[C@H](O)[C@@H](CO)O2)cc1F,0.0295 µM (active),,,,0.0833 µM (active),0.105 µM (active),,,,,,0.0209 µM (active),
O=C(c1cc(Cc2n[nH]c(=O)c3ccccc23)ccc1F)N1CCN(C(=O)C2CC2)CC1,16.6 µM (active),inactive,,,20.9 µM (active),,,6.62 µM (active),,,inactive,,
CCS(=O)(=O)N1CC(CC#N)(n2cc(-c3ncnc4[nH]ccc34)cn2)C1,16.4 µM (active) and 10.5 µM (active),,,inactive,inactive,inactive,,,,,,inactive,
Cc1ccc(C(C)(O)c2nc3ccccc3s2)c(C)c1 (configuration not stated),16.6 µM (active),13.2 µM (active),,10.5 µM (active),,14.8 µM (active),,,,,,,
Cc1cc(Nc2nc(N[C@@H](C)c3ncc(F)cn3)ncc2Cl)n[nH]1,1.05 µM (active),7.43 µM (active),,,,,5.26 µM (active),1.05 µM (active),2.64 µM (active),-20.7% (inactive),,,
CN(C)C(=O)[C@H](O)[C@H](Cc1ccccc1)NC(=O)c1cc2cc(Cl)ccc2[nH]1,20.9 µM (active),inactive,,,,,2.09 µM (active),2.64 µM (active),2.35 µM (active),,,,
Nc1nc(N)c2nc(CNc3ccc(C(=O)NC(CCC(=O)O)C(=O)O)cc3)cnc2n1 (configuration not stated),0.0148 µM (active),inactive,,,,,,0.0418 µM (active),,,,,
CN(C)CCN(C)C(=O)c1ccc(NC(=O)Nc2ccc(-c3nc(N4CCOCC4)c4ccn(CC(F)(F)F)c4n3)cc2)cc1,0.0525 µM (active),0.132 µM (active),,,,,,,,,3.16 µM (active),,
CCS(=O)(=O)Nc1ccc2[nH]c(O)c(C(=Nc3ccc(CN4CCCCC4)cc3)c3ccccc3)c2c1,0.0332 µM (active),,4.69 µM (active),,,,,0.0935 µM (active),0.0935 µM (active),,1.26 µM (active),0.833 µM (active),3.55 µM (active)
CCn1c(-c2nonc2N)nc2c(C#CC(C)(C)O)ncc(OC[C@H]3CCCNC3)c21,7.42 µM (active),,,0.0526 µM (active),,,18.7 µM (active),23.5 µM (active),,,17.8 µM (active),inactive,28.2 µM (active)
COc1ccc(C(=O)CC2(O)C(=O)Nc3c(Cl)ccc(Cl)c32)cc1 (configuration not stated),3.26 µM (active),9.35 µM (active),,4.18 µM (active),,4.69 µM (active),4.18 µM (active),3.72 µM (active),4.18 µM (active),-14.9% (inactive),inactive,,
CC(C)OC(=O)OCOP(=O)(CO[C@H](C)Cn1cnc2c(N)ncnc21)OCOC(=O)OC(C)C,9.44 µM (active),,,inactive,inactive,,,,,,inactive,23.5 µM (active),
